The values that follow come from PubChem BioAssay AID651871 (Sanford-Burnham Center for Chemical Genomics, 2012).

The assay relates to HL-1. Nature of the assay: protection of cardiomyocytes from stress damage, SAR follow-up, cell-based, panel, H9c2 and HL-1, ATP luminescence, set 2 (AID 651871).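 Note: cells exposed to stressor for 2 h before ATP readout; reference of the scale not given here.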 Particulars: H9c2/HL-1 cardiomyocytes, 2-deoxyglucose stress, with 2-deoxyglucose.
Setting [1] is: run 3, at 79 µM (top of the series).

“And” between values parts separate entries of the source, which are not always exact repeats. Identical values can stand only once.

With `COc1ccc2nc(-c3cc(OC)c(OC)c(OC)c3)cc(C(=O)NCC(=O)Nc3ccc(C(C)=O)cc3)c2c1`, under setting [1], the activity (protection/inhibition) amounted to 38.8%.

As for `COc1ccc2c(c1OC)C(=O)N1c3ccccc3C(=O)N(Cc3cccc(Cl)c3Cl)C21` (centres undefined), the activity (protection/inhibition) runs as follows: (run 3, at 19.8 µM (top of the series)) 22.5%; under setting [1], 35.1% and -7.14%. Regarding `CCOC(=O)c1cccc(NC(=O)CNC(=O)c2cc(-c3cc(OC)c(OC)c(OC)c3)nc3ccccc23)c1`, the activity (protection/inhibition) under setting [1] is 95.7%.
